These results are taken from PubChem BioAssay AID504333 (National Center for Advancing Translational Sciences (NCATS), 2011).

Hit rate of the full screen: of about 360,000 compounds, about 16,000 (4.4%) were called active. About 9% were inconclusive and are not listed. For the sample, actives were picked, then their nearest neighbours and some compounds at random. A number with no mark means an inactive call. Calls come from the whole dose curve; as a rule, active = well fitted inhibition curve with a large enough effect; inconclusive = small, poorly fitted or top-dose-only effect; inactive = no such curve, though single readings can be large or run the other way.
% is set by controls: 0 for no effect and ±100 for the full control effect; potency is the fitted concentration of half-maximal effect.

Chain of Bromodomain adjacent to zinc finger domain protein 2B (Homo sapiens) (Q9UIF8 whole entry, looked up, the tested form may be a part): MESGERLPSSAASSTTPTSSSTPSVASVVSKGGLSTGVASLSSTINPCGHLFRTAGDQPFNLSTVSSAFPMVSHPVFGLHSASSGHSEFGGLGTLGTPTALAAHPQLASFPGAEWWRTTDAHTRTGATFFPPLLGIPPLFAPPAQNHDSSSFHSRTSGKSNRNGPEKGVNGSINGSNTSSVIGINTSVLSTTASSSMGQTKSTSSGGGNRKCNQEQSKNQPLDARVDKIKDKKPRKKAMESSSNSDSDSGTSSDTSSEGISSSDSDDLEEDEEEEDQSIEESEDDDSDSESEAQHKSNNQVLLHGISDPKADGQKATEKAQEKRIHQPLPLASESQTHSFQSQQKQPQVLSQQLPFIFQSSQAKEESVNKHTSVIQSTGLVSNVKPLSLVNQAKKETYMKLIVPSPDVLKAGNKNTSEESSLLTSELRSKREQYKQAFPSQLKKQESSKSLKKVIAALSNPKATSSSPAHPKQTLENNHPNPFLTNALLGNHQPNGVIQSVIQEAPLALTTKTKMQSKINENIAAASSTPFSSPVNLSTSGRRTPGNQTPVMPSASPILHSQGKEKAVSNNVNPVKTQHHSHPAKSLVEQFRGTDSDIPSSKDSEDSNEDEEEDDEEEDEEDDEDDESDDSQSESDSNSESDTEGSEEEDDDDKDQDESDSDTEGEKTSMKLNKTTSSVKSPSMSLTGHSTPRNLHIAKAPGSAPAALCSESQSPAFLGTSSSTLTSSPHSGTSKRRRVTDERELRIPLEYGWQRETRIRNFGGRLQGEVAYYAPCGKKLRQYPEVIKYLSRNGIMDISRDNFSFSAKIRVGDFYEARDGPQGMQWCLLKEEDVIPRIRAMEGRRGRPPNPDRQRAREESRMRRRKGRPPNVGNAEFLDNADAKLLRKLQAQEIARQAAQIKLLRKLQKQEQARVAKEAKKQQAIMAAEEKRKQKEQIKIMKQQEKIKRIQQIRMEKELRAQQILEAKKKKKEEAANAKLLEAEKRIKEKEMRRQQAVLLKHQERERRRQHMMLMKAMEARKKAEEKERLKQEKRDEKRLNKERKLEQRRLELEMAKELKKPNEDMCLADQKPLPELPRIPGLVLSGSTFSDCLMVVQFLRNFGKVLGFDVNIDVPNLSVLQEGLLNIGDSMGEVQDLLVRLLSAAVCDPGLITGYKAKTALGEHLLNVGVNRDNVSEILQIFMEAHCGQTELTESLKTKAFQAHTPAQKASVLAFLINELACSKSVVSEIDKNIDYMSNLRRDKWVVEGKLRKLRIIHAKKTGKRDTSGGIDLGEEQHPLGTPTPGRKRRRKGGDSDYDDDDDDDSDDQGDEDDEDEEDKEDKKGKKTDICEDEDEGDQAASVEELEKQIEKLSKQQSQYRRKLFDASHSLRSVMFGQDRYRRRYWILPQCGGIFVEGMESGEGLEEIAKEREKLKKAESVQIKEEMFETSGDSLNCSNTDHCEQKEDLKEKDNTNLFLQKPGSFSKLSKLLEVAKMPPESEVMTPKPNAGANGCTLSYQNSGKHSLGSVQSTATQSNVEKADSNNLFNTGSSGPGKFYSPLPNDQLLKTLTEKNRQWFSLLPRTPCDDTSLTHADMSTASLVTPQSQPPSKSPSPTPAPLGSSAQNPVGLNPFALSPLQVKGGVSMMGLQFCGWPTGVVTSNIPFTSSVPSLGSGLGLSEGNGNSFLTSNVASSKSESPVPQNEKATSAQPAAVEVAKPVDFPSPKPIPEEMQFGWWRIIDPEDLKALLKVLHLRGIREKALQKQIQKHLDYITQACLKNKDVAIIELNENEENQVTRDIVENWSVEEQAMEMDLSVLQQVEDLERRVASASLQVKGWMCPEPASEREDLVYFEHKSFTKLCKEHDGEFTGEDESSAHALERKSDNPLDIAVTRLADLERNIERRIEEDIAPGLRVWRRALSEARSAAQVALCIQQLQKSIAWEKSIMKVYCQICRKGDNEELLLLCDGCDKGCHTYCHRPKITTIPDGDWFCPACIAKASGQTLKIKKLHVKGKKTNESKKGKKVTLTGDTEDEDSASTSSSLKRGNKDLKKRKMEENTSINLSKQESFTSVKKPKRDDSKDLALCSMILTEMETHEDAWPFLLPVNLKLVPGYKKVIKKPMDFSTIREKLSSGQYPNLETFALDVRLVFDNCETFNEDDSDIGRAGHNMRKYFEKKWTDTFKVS

This experiment addresses Bromodomain adjacent to zinc finger domain protein 2B (Homo sapiens) (UniProt Q9UIF8). In words: qHTS Assay for Inhibitors of BAZ2B. Note: nearly all actives have a fitted effect of over 60% in size. Particulars: AlphaScreen BAZ2B-H3K14Ac peptide displacement; series mostly up to 114 µM; activity change, negative = inhibition: at the top concentration. The method in brief: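 Inhibition is scored as reduced AlphaScreen emission. The BAZ2B/b-H3(5-23)K14Ac complex (50 nM each) in PBS pH 7.4, 0.01% Tween-20 meets compound (up to 110 uM) for 30 min at RT before bead addition.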
For `O=C(COC(=O)c1ccccc1SCC(=O)N1CCCC1)Nc1ccccc1OC(F)F`, the “activity change, negative = inhibition” value is 3.45%.

For the compound `COc1ccc(OCCCCN2CCC(C)CC2)cc1`, the Potency was 79.4 µM (active).

For the compound `CCCCCCC(=O)Nc1nc(C)c(-c2csc(Nc3cccc(OC)c3)n2)s1`, the Potency was 50.1 µM (active).

`O=C(Nc1cc(Cl)cc(Cl)c1)c1ccc2c(c1)N(Cc1cccc(Cl)c1)C(=O)c1ccccc1S2=O` (stereo not given): the “activity change, negative = inhibition” value was 3.3%.

As to `COc1ccc(C(=O)c2c(C)c(CCC#N)n3ccccc23)c(OC)c1`, the “activity change, negative = inhibition” value is -17.9%.

Take `CCOC(=O)c1cc(-c2ccccc2)n(-c2cccc(C(=O)Nc3cc(OC)cc(OC)c3)c2)c1C`: the “activity change, negative = inhibition” value is -27.3%.

As to `Cc1ccc(NC(=O)CN2c3ccccc3S(=O)(=O)c3ccccc32)cc1F`, the “activity change, negative = inhibition” value was -11.7%.

Regarding `Cn1ccc2cc(S(=O)(=O)N3CCCC(C(=O)NCc4ccccc4F)C3)ccc21` (stereo not given), the “activity change, negative = inhibition” value was -3.06%.

As for `CCc1ccc(Sc2cc(C(=O)NCCCOC(C)C)c3ccccc3n2)cc1`, the “activity change, negative = inhibition” value was -6.65%.

Consider `Fc1ccc(Nc2nc(SCc3ccccc3Cl)nc3ccccc23)cc1`, for which the “activity change, negative = inhibition” value is -4.01%.

With `Cc1ccc(CN2CCC(CNC(=O)c3cnn(-c4ccccc4Cl)c3C3CCN(C(=O)OC(C)(C)C)CC3)CC2)cc1`, the “activity change, negative = inhibition” value was -4.83% [at 57.1 µM].

With `O=C(CC(c1cccs1)N1Cc2ccccc2C1=O)Nc1ccc(F)c(F)c1` (stereo not given), the “activity change, negative = inhibition” value was 5.65%.

Regarding `O=Cc1c(Nc2ccccc2Cl)nc2ccccn2c1=O`, the Potency was 50.1 µM (active).

Turning to `Cc1cccc(NC(=O)c2ccc(F)c(S(=O)(=O)N(C)C3CCCCC3)c2)c1`, the “activity change, negative = inhibition” value was 0.102%.

As for `CC1=CC(C)(C)Nc2ccc(OC(=O)C(Cc3ccccc3)N3C(=O)C4CCCCC4C3=O)cc21` (stereo not given), the “activity change, negative = inhibition” value was -37.8%.

As to `COc1ccc(CNC(=O)Cn2nnc(-c3ccccc3F)n2)cc1`, the “activity change, negative = inhibition” value is -23.3%.

Regarding `O=C(N/N=C/c1ccccn1)c1cccnc1`, the Potency was 28.2 µM (active).

For `CCOC(=O)c1ccc(NC(=O)Cn2c(=O)n(-c3ccc(C)cc3)c(=O)c3c2cnn3C)cc1`, the “activity change, negative = inhibition” value is -1.23%.

On to `COC(=O)c1cccc(Cn2nnc3sc4c(c3c2=O)CCC(C(C)(C)C)C4)c1` (stereo not given), for which the “activity change, negative = inhibition” value is -0.516%.

Take `O=C(CNC(=O)c1cccnc1)N/N=C/c1cccnc1`: the “activity change, negative = inhibition” value is -15.3%.

In the case of `O=C1NN(c2ccccc2)C(=O)/C1=C/c1ccc(-c2cccc(C(=O)O)c2)o1`, the Potency is 44.7 µM (active).

Take `Cc1ccc(-n2c(SCC(=O)c3ccccc3)nc3c([nH]c4ccccc43)c2=O)cc1`: the “activity change, negative = inhibition” value is 2.93%.

Take `COc1ccccc1Cc1nc2ccccc2nc1SCC(=O)N1CCCc2ccccc21`: the “activity change, negative = inhibition” value was -3.57%.

As for `O=C(CN1C(=O)C2C3C=CC(C3)C2C1=O)Nc1nc(-c2ccccn2)cs1` (stereo not given), the Potency is 50.1 µM (active).

In the case of `O=C(CC1N=C2c3ccccc3N=C(SCc3cccc(Cl)c3)N2C1=O)NCc1ccc2c(c1)OCO2` (stereo not given), the “activity change, negative = inhibition” value is -11.8%.

Regarding `O=C(CSc1nc2nccnc2c(=O)n1CCc1c[nH]c2ccccc12)Nc1ccccc1F`, the “activity change, negative = inhibition” value is 3.9%.

Regarding `COc1ccc2cc(CNc3ccc(OC)c(OC)c3)c(=O)n(CC(=O)Nc3ccccc3F)c2c1`, the “activity change, negative = inhibition” value is 0.402%.

Turning to `COc1ccc2ccccc2c1CNc1nnnn1C`, the “activity change, negative = inhibition” value was -10.5%.

For `CC(=O)c1ccc(N2CCN(C3C(=O)c4ccccc4N3C(C)=O)CC2)cc1` (stereo not given), the “activity change, negative = inhibition” value was -14.1%.

As for `CCc1ccc(NC(=O)CN2C(=O)CCSc3ccc(S(=O)(=O)N4CCCC4)cc32)cc1`, the “activity change, negative = inhibition” value is -4.59%.

In the case of `CCOC(=O)C1CCN(C(=O)/C=C/c2cc(OC)c(OC)c(OC)c2)CC1`, the “activity change, negative = inhibition” value is 6.29%.

`O=C(O)c1ccccc1N=N/C(=N/Nc1cc(S(=O)(=O)O)ccc1O)c1ccccc1`: the Potency was 11.2 µM (active).

`COC(=O)N/N=C/c1ccc(/C=N/NC(=O)OC)cc1`: the “activity change, negative = inhibition” value is 8.67%.

In the case of `O=C(NCc1ccc(F)cc1)c1ccc2nc(N3CCCCC3)sc2c1`, the “activity change, negative = inhibition” value is 9.7%.

For `CCOc1ccc(NC(=O)c2ncoc2-c2ccco2)cc1`, the “activity change, negative = inhibition” value is -33.1%.

As to `Oc1ccc(N=Cc2sc3ccccc3c2Cl)cc1`, the Potency is 31.6 µM (active).

`C/C(=C\C(=O)c1ccccc1)Nc1cccc(O)c1`: the Potency is 50.1 µM (active).

As to `CC(=O)NC(Cc1c[nH]c2ccccc12)C(=O)NCCc1ccccc1` (stereo not given), the “activity change, negative = inhibition” value was -4.32%.

For the compound `CCN(C(=O)CN1C(=O)/C(=C/c2ccc(F)cc2)SC1=S)C1CCS(=O)(=O)C1` (stereo not given), the “activity change, negative = inhibition” value is -37.8%.

As for `COc1ccc(Cl)cc1NC(=O)C(C)Sc1nc2c(c(=O)[nH]1)CCCC2` (stereo not given), the “activity change, negative = inhibition” value is -2.65%.

Turning to `CCOc1cc(/C=N/NC(=O)c2cc(-c3ccccc3)nc3ccccc23)ccc1O`, the “activity change, negative = inhibition” value is -0.596%.

On to `Fc1ccc(CN2CCc3nc(Nc4ccccc4)ncc3C2)cc1F`, for which the “activity change, negative = inhibition” value was -24.7%.

In the case of `COc1ccc(N2CCN(c3cc(C)nc4nncn34)CC2)cc1`, the “activity change, negative = inhibition” value is -3.48%.

`COc1ccc(C(=O)N(Cc2ccc(N(C)C)cc2)C2CCS(=O)(=O)C2)cc1` (stereo not given): the “activity change, negative = inhibition” value was -30.6%.

On to `COc1cccc(N2C(=O)C3CCCN3C2c2ccc(F)cc2)c1` (stereo not given), for which the “activity change, negative = inhibition” value is 3.79%.
